Assay results from PMC4336329 (PLoS ONE, 2015).
Hit rate of the full screen: of about 310,000 compounds, about 2,200 (0.71%) showed an effect of 50% or more. Effects have a minus sign here. This excerpt belongs to a sample that is enriched for strong results.

What follows are compounds tested against human ether-à-go-go-related gene (hERG) potassium channel (human, UniProt Q12809) (assay: primary screen, population patch clamp on CHO cells stably expressing hERG; higher = less effect of the substance).
human ether-à-go-go-related gene (hERG) potassium channel, sequence (Q12809 whole entry, looked up): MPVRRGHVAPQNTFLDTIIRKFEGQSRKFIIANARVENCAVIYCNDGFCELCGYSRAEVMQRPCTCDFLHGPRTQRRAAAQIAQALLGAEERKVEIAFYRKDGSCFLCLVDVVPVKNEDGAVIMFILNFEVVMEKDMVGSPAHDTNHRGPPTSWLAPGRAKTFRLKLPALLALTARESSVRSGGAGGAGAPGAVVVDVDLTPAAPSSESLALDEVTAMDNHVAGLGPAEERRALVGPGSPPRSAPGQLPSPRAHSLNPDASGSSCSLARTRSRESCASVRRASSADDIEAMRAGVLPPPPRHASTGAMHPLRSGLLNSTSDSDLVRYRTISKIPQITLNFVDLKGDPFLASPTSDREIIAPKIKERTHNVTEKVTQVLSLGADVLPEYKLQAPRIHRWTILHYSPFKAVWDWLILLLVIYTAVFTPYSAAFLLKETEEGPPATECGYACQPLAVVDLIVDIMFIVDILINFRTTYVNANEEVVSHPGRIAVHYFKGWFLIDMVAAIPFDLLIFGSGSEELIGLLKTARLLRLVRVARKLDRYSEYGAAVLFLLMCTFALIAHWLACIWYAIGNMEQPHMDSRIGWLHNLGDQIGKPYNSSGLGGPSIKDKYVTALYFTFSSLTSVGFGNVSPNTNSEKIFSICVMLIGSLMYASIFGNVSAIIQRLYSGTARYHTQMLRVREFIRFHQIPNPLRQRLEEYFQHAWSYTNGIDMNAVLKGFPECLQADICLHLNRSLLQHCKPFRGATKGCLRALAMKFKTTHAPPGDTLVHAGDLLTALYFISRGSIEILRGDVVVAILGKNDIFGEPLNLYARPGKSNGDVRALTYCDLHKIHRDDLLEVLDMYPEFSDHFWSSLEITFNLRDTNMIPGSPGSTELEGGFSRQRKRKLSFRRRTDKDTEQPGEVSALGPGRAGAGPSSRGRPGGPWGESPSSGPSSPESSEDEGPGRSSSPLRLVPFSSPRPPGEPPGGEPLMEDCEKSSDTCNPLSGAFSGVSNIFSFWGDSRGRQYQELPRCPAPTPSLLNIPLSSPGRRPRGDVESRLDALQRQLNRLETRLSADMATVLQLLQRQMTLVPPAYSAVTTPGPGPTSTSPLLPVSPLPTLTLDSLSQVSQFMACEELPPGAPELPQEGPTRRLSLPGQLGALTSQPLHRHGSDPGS

Going from `Cc1ccccc1OCCC(=O)Nc1ccc(F)c(Cl)c1` to `CC(C)C(=O)Nc1ccc2c(c1)oc1ccccc12`, the “hERG current change (%, negative = inhibition) at 1uM” value falls from 13.7% to 11.8%.

Compared with `CC(=O)N1CC(C)Sc2ccc(S(=O)(=O)NCc3ccc(Cl)cc3)cc21` (stereo not drawn), `Cc1ccccc1S(=O)(=O)N1[C@@H](c2ccc(F)cc2)C(C(=O)O)=CC[C@H]1c1ccc(Cl)cc1` is higher in “hERG current change (%, negative = inhibition) at 1uM” value: 1.91% for the first, 8.27% for the second.

Going from `CCN1CCN(C(=O)/C=C/c2ccc(C)cc2)CC1` to `CCN1CCN(C(=O)/C=C/c2ccc(F)cc2)CC1`, the “hERG current change (%, negative = inhibition) at 1uM” value falls from 4.54% to -13.1%.

First: Cc1ccc(/C=C/C(=O)N2CCCN(C(=O)/C=C/c3ccc(C)cc3)CC2)cc1
Second: O=C(/C=C/c1ccc(F)cc1)N1CCCN(C(=O)/C=C/c2ccc(F)cc2)CC1
The “hERG current change (%, negative = inhibition) at 1uM” value of the first is higher: -53.5% for the first, -84.7% for the second.

Going from `Cc1ccc(/C=C/C(=O)NCCCN2CCN(CCCNC(=O)/C=C/c3ccc(C)cc3)CC2)cc1` to `O=C(/C=C/c1ccc(F)cc1)NCCCN1CCN(CCCNC(=O)/C=C/c2ccc(F)cc2)CC1`, the “hERG current change (%, negative = inhibition) at 1uM” value falls from 7.32% to -72.5%.

Going from `CN1CCCN(C(=O)/C=C/c2ccc(F)cc2)CC1` to `O=C(/C=C/c1ccccc1)N1CCCN(C(=O)/C=C/c2ccccc2)CC1`, the “hERG current change (%, negative = inhibition) at 1uM” value falls from -5.11% to -44%.

Compared with `O=C(/C=C/c1ccc(F)cc1)NCCNC(=O)/C=C/c1ccc(F)cc1`, `O=C(NCCNC(=O)c1cccnc1)c1ccc(Br)cc1` is higher in “hERG current change (%, negative = inhibition) at 1uM” value: 16.8% for the first, 29.6% for the second.

Compared with `COc1ccc(/C=C2\CCCC3C2=NN(C(=O)CSc2ncn[nH]2)C3c2ccc(OC)cc2)cc1` (stereo not drawn), `COc1ccc(OCC(=O)Nc2ccc(N3CCN(C(=O)c4ccccc4)CC3)c(Cl)c2)cc1` is lower in “hERG current change (%, negative = inhibition) at 1uM” value: 16.5% for the first, 9.86% for the second.

First: CCCCn1c(N)c(N(CC(C)C)C(=O)c2cccc(S(=O)(=O)N3CCCCCC3)c2)c(=O)[nH]c1=O
Second: CCCCCC(=O)Nc1ccc(N2CCN(CC)CC2)c(Cl)c1
The “hERG current change (%, negative = inhibition) at 1uM” value of the first is higher: 4.52% for the first, -55.6% for the second.

Going from `Cc1ccc(NC(=O)CSc2nnc(-c3ccco3)o2)c(C)c1` to `Cc1cc(=O)[nH]c(SC(C)C(=O)Nc2cccc3ccccc23)n1` (stereo not drawn), the “hERG current change (%, negative = inhibition) at 1uM” value falls from 17.5% to 6.33%.

Going from `Cc1ccc(C(=O)N/C(=C/c2cccs2)C(=O)NCCCn2ccnc2)cc1` to `Cc1ccc(C(=O)N/C(=C\c2cccs2)C(=O)NCCCn2ccnc2)cc1`, the “hERG current change (%, negative = inhibition) at 1uM” value falls from -50% to -66%.

Going from `O=C(NCCCn1ccnc1)/C(=C\c1cccs1)NC(=O)c1cccs1` to `O=C(NCCCn1ccnc1)/C(=C\c1cccs1)NC(=O)c1ccccc1`, the “hERG current change (%, negative = inhibition) at 1uM” value rises from -27.6% to -19.1%.

First: COc1ccc(C(=O)N/C(=C/c2cccs2)C(=O)NCCCn2ccnc2)cc1OC
Second: Cc1ccc(C(=O)N/C(=C\c2cccs2)C(=O)NCCCn2ccnc2)cc1C
The “hERG current change (%, negative = inhibition) at 1uM” value of the first is higher: 0.585% for the first, -32.3% for the second.

Compared with `CSC1=N/C(=C\c2ccccc2Cl)C(=O)N1N(C)C`, `Cc1ccc(NS(=O)(=O)c2ccccc2Cl)c2c1CC(C)(C)O2` is higher in “hERG current change (%, negative = inhibition) at 1uM” value: 1.86% for the first, 6.77% for the second.

Going from `CCC(=O)Nc1ccc(N2CCN(CC)CC2)c(Cl)c1` to `CCCC(=O)Nc1ccc(N2CCN(CC)CC2)c(Cl)c1.Cl`, the “hERG current change (%, negative = inhibition) at 1uM” value falls from 8.56% to -17.9%.

Compared with `CCN1CCN(c2ccc(NC(C)=O)cc2Cl)CC1`, `CCN1CCN(c2ccc(NC(=O)c3ccc(F)cc3)cc2Cl)CC1` is lower in “hERG current change (%, negative = inhibition) at 1uM” value: 10.3% for the first, -66.8% for the second.

First: CCN1CCN(c2ccc(NC(=O)c3cccc(F)c3)cc2Cl)CC1
Second: CCCOc1ccc(C(=O)N2CCN(c3ccc(NC(=O)CC)cc3Cl)CC2)cc1
The “hERG current change (%, negative = inhibition) at 1uM” value of the first is higher: -8.27% for the first, -58.7% for the second.

First: CCCOc1ccc(C(=O)N2CCN(c3ccc(N)cc3Cl)CC2)cc1
Second: CCOc1ccc(NC(=O)CN(C)C(=O)c2ccc(COc3ccccc3)cc2)cc1OCC
The “hERG current change (%, negative = inhibition) at 1uM” value of the first is lower: -6.51% for the first, 4.94% for the second.

Compared with `CCC(=O)NC(=S)NNC(=O)c1ccc([N+](=O)[O-])cc1`, `CN(C)C/C=C(\c1ccc(Br)cc1)c1cccnc1.Cl.O` is lower in “hERG current change (%, negative = inhibition) at 1uM” value: 8.99% for the first, -35.3% for the second.

First: CC(OC(=O)c1cccs1)C(=O)NC1CC1 (stereo not drawn)
Second: CC(OC(=O)c1cccs1)C(=O)NC1CCCCC1C (stereo not drawn)
The “hERG current change (%, negative = inhibition) at 1uM” value of the first is higher: 7.03% for the first, -66.1% for the second.

Compared with `CC(OC(=O)CCC(=O)c1cccs1)C(=O)NC1CCCCC1C` (stereo not drawn), `O=C(COC(=O)C12CC3CC(CC(O)(C3)C1)C2)Nc1ccc(Cl)cc1F` is lower in “hERG current change (%, negative = inhibition) at 1uM” value: 0.622% for the first, -1.56% for the second.

First: Cc1ccc2sc(NNC(=O)C3COc4ccccc4O3)nc2c1C (stereo not drawn)
Second: COc1ccccc1C(=O)Nc1ccon1
The “hERG current change (%, negative = inhibition) at 1uM” value of the first is higher: 9.9% for the first, -0.0061% for the second.

With `CN(C)C/C=C(/c1ccc(Br)cc1)c1cccnc1.Cl` the “hERG current change (%, negative = inhibition) at 1uM” value was -60.8%.
